# Sampled rows, rich in hits. Any-hit rate of the full collection: about 0.92%.
# L3MBTL1 inh-1 – blocks human L3MBTL1 | Q9Y468 | AlphaScreen L3MBTL1–H3K9me1 peptide binding | Potency, µM (top dose mostly 57.1 µM), most hits filed as inhibitors | 0.66% of 230,000 active; further: nearly all actives have a fitted effect of over 60% in size
#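 Displacement of a biotinylated histone H3(1-15) peptide monomethylated at Lys9 (75 nM) from L3MBTL1 (50 nM) was measured by AlphaScreen after a 30 min room-temperature compound incubation; cefsulodin titration served as intraplate control.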
# BLM inh-1 – Bloom syndrome helicase (human) inhibition; Potency, µM (highest dose often 56.1 µM), actives largely listed as inhibitors; recombinant BLM DNA unwinding, fluorescence dequenching; 0.2% of 350,000 active; further: nearly all actives have a fitted effect of over 35% in size
# Target sequence (P54132 whole entry, looked up): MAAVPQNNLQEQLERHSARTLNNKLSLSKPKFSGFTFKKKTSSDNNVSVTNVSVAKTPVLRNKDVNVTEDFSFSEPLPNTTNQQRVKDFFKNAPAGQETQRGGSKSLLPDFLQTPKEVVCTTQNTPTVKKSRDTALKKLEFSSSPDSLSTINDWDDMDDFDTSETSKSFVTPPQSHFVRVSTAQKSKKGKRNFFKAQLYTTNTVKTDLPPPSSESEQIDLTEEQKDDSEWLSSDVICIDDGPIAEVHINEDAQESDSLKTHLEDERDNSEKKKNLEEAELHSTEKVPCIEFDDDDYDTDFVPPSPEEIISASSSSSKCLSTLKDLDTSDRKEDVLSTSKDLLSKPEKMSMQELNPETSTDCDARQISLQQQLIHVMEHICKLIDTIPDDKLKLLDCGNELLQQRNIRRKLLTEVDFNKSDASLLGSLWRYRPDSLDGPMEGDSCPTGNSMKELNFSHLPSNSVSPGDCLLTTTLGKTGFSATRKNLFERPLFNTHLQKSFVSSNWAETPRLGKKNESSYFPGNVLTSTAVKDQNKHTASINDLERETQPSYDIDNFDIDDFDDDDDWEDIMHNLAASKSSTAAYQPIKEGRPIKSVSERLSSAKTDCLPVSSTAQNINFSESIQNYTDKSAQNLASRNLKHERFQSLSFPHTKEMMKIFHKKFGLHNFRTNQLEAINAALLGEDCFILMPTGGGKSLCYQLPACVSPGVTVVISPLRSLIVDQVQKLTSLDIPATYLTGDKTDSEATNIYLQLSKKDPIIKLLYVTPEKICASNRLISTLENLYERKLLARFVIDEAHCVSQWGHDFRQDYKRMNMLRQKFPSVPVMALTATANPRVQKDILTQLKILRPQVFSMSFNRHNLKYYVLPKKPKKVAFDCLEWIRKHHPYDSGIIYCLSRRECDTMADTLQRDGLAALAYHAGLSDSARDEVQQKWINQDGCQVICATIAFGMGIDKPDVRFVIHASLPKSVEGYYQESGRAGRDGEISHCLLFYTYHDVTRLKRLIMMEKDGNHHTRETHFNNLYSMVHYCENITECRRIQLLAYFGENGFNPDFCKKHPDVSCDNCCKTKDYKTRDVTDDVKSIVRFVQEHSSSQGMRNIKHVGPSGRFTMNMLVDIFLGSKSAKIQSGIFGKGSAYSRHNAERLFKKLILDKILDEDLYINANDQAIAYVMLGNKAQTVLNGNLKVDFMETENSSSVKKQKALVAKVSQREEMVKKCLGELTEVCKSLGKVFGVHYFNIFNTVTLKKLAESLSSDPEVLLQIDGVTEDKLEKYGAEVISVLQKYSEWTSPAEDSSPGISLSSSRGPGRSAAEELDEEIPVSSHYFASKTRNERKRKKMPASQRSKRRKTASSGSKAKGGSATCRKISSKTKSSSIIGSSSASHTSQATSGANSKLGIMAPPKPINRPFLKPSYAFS
# WRN inhibitor – inhibitors of human WRN helicase; Q14191; WRN helicase unwinding, fluorescent forked duplex, kinetic; Potency, µM (highest dose often 114 µM), hits mostly inhibitors; 0.46% of 360,000 active; AID 651768; further: nearly all actives have a fitted effect of over 55% in size
#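 WRN at 20 nM final preincubated with compound 15 min at room temperature; reaction started with 100 nM fluorophore/quencher forked duplex oligonucleotide and 2 mM ATP final. Unwinding followed kinetically by red fluorescence (ex 525, em 598 nm).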
# RECQ1 inh-1 – inhibitors of human RECQ1 DNA helicase; Potency, µM (series often up to 57.3 µM), most hits filed as inhibitors; RECQ1 DNA unwinding, red fluorescence kinetic read; AID 2549; 0.54% of 240,000 active; further: nearly all actives have a fitted effect of over 30% in size
#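 50 nM RECQ1T1 preincubated 15 min with compound in Tris pH 8.0 buffer with MgCl2, DTT, Tween-20 and 2.5 ug/ml poly(dI-dC); started with 200 nM TAMRA/BHQ-2 forked duplex and 2 mM ATP. Unwinding read as fluorescence (525/598 nm), two reads 2 h apart.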
# APE1 inh-1 – blocks human APE1 abasic DNA cleavage. P27695. recombinant APE1, TAMRA/BHQ-2 abasic DNA cleavage fluorescence. Potency, µM (highest dose often 65.8 µM), actives largely listed as inhibitors. 0.35% of 350,000 active. AID 2517; further: nearly all actives have a fitted effect of over 55% in size
#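 Enzyme (0.75 nM final) and test compound are incubated 15 min at room temperature before adding 50 nM quenched THF abasic-site duplex. Cleavage dequenches TAMRA, followed at 525/598 nm over three reads one minute apart.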
# APE1 dye cs – counter-screen for APE1 inhibitors: DNA dye displacement. shares compounds with APE1 inh-1. DNA fluorescent dye displacement counterscreen, fluorescence. Potency, µM (titrated, usually from 28.5 µM), hits mostly inhibitors. 7% of 480 active;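 further: loss of thiazole orange fluorescence as the dye is displaced from duplex DNA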
# Endo IV inh – counter-screen for APE1 inhibitors: inhibitors of E. coli endonuclease IV | shares compounds with APE1 inh-1 | AID 2565 | E. coli Endo IV, fluorogenic AP-site DNA cleavage | 4% of 560 active | Potency, µM (top dose mostly 27.1 µM), usual class: inhibitors
# APE1 inh-2 – APE1 (human) endonuclease inhibition, confirmation; shares compounds with APE1 inh-1; purified APE1, fluorogenic abasic-site DNA cleavage; Potency, µM (titrated, usually from 57.1 µM), actives largely listed as inhibitors; 44% of 750 active; further: nearly all actives have a fitted effect of over 30% in size
# APE1 FP – APE1 (human) DNA binding inhibition, fluorescence polarization | shares compounds with APE1 inh-1 | APE1 binding to TAMRA-labelled double-stranded DNA, fluorescence polarization displacement | Potency, µM (highest dose often 28.5 µM), actives largely listed as inhibitors | 7% of 480 active | AID 2573
# BLM inh-2 – confirmation of inhibitors of human Bloom syndrome helicase BLM | BLM DNA unwinding, fluorescence quenching, biochemical | Potency, µM, hits mostly inhibitors | 40% of 220 active | shares compounds with BLM inh-1;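 further: strand separation dequenches TAMRA so unwinding raises red fluorescence; series mostly up to about 69 µM; nearly all actives have a fitted effect of over 45% in size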
# RECQ1 inh conf – confirmation of human RECQ1 helicase inhibitors; 28% of 610 active; shares compounds with RECQ1 inh-1; Potency, µM (titrated, usually from 229 µM), usual class: inhibitors; RECQ1 helicase DNA unwinding, fluorescence; further: nearly all actives have a fitted effect of over 45% in size
# ADP FP counter – counter-screen for RECQ1 inhibitors: ADP displacement; shares compounds with RECQ1 inh-1; ADP fluorescence polarization displacement counterscreen; Potency, µM (highest dose often 228 µM), usual class: inhibitors; 27% of 530 active; further: nearly all actives have a fitted effect of over 45% in size
# RECQ1 inh-2 – confirmation of human RECQ1 helicase inhibitors | Potency, µM (series often up to 119 µM), actives largely listed as inhibitors | recombinant RECQ1 DNA unwinding, red fluorescence | AID 504841 | shares compounds with RECQ1 inh-1 | 15% of 1,100 active; further: nearly all actives have a fitted effect of over 50% in size
# L3MBTL1 inh-2 – blocks human L3MBTL1 methyl-lysine binding; shares compounds with L3MBTL1 inh-1; L3MBTL1 methyl-lysine binding inhibition, biochemical qHTS; Potency, µM, hits mostly inhibitors; 91% of 500 active; further: nearly all actives have a fitted effect of over 70% in size
# AlphaScreen ctr2 – AlphaScreen signal inhibition, L3MBTL1 hit counter-screen; Potency, µM (highest dose often 57.1 µM), actives largely listed as inhibitors; AlphaScreen counterscreen, signal inhibition; shares compounds with L3MBTL1 inh-1; AID 602224; 500 tested, under 10 active
# A number is an active result; – = inactive; ? = inconclusive; · = no result shown; [ ] = another dose, or the depositor's remark. The call rests on the fitted dose curve; in most records, active means well fitted curve in the direction sought with a large enough effect; inconclusive means small, poorly fitted or top-dose-only effect, or another doubt; inactive means no such curve, though single readings can be large; an effect the other way counts as inactive or inconclusive.
SMILES,L3MBTL1 inh-1,BLM inh-1,WRN inhibitor,RECQ1 inh-1,APE1 inh-1,APE1 dye cs,Endo IV inh,APE1 inh-2,APE1 FP,L3MBTL1 inh-2,AlphaScreen ctr2,others
N#Cc1c(NC(=O)CSc2ncnc3sccc23)oc(-c2ccco2)c1-c1ccco1,13µM,20µM,?,25µM,?,10µM,–,?,–,17,–,
CC(Sc1nnc(COc2ccc(Cl)cc2)n1Cc1ccccc1)C(=O)O (stereo unspecified),–,–,–,–,–,·,·,·,·,·,·,RECQ1 inh conf=–;ADP FP counter=–
COc1ccc(Cc2nnc(NC(=O)Cc3cccs3)s2)cc1OC,6.3µM,?,?,20µM,28µM,?,–,2µM,–,11,–,RECQ1 inh-2=?
O=C(O)c1cc(-c2ccc(/C=C3\NC(=O)N(c4ccccc4)C3=O)o2)ccc1Cl,20µM,–,?,25µM,25µM,·,·,?,·,3,–,
COC(=O)c1c(NC(=O)Cc2coc3cc(C)cc(C)c23)sc2c1CCC2,·,–,·,·,·,·,·,·,·,·,·,
N#C/C(=C/c1cccn1-c1cccc(C(=O)O)c1)c1ccc(Cl)cc1,25µM,–,–[11.6 µM],?,11µM,?,–,5µM,–,24,?,RECQ1 inh-2=45µM
O=C(Nc1cccc(S(=O)(=O)NC2=NCCCCC2)c1)c1cc(-c2ccco2)nc2ccccc12,35µM,?,?,20µM,13µM,–,–,?,–,3,–,RECQ1 inh-2=?
CN(C)c1ccc(/C=C2\SC(=O)N(CCc3nnc(N)s3)C2=O)cc1,·,–,–,?,–,·,·,·,·,·,·,RECQ1 inh-2=?
O=C(c1ccc2c(c1)OCO2)c1cn(Cc2ccc(Cl)cc2)c2ccc(F)cc2c1=O,·,–,·,·,·,·,·,·,·,·,·,
O=C(O)CCCCn1c(SCc2ccccc2Cl)nc2ccsc2c1=O,·,–,–,–,–,·,·,·,·,·,·,RECQ1 inh conf=–;ADP FP counter=–
Cc1c(C)c2c(c(C)c1O)CCC(C)(COc1ccc(CC3SC(=O)NC3=O)cc1)O2 (stereo unspecified),·,–,·,?,–,·,·,·,·,·,·,RECQ1 inh-2=?
CCOC(=O)CNS(=O)(=O)c1cc(-c2nn(C)c(=O)c3ccccc23)ccc1C,28µM,–,–,–,35µM,–,–,10µM,–,?,?,
Cc1cc(/C=C(/C#N)c2nc3ccccc3[nH]2)c(C)n1-c1cc(C(=O)O)cc(C(=O)O)c1,3.5µM,–,45µM,–,?,–,–,?,?,1.5,–,
O=C1CCCC/C1=C\Nc1ccc(O)cc1,?,–,–,?,?,·,·,·,·,·,·,RECQ1 inh-2=–
CCOC(=O)c1cc(-c2ccc(N3CCOCC3)cc2)nn1-c1ccccc1C(=O)O,14µM,–,?,11µM,2.5µM,–,?,?,?,6.7,–,RECQ1 inh conf=45µM;ADP FP counter=–;RECQ1 inh-2=?
Cc1ccc(NC(=O)Cn2c(=O)n(Cc3ccc4c(c3)OCO4)c(=O)c3ccc(C(=O)NC4CCCCC4)cc32)c(C)c1,·,–,·,·,·,·,·,·,·,·,·,
Cc1ccc(NC(=O)CN2C(=O)N/C(=C\c3cccn3-c3cccc(C(=O)O)c3)C2=O)cc1,10µM,–,28µM,?,3.5µM,–,–,14µM,14µM,2.1,–,
CCN(CC)Cc1c(O)c(Cl)cc2c(C)cc(=O)oc12,22µM,–,–[11.6 µM],?,13µM,–,–,28µM,–,15,–,RECQ1 inh-2=56µM
COc1ccc(N2Cc3cccc(C(=O)N4CCN(C(=O)c5ccco5)CC4)c3C2=O)cc1,28µM,18µM,50µM,10µM,11µM,·,·,28µM,·,2.7,–,BLM inh-2=23µM;RECQ1 inh conf=40µM;ADP FP counter=?;RECQ1 inh-2=16µM
CCOc1ccccc1N(C)C(=O)Cn1cnc2sc(C)c(S(=O)(=O)N3CCC(C)CC3)c2c1=O,·,–,·,·,·,·,·,·,·,·,·,
Cc1ccc(/C=c2\sc3nc(-c4ccco4)nn3c2=O)o1,7.9µM,25µM,56µM,–,5.6µM,?,–,7.9µM,–,17,–,BLM inh-2=–
CC[C@H](C)[C@H](NC(=O)[C@H](Cc1ccc(O)cc1)NC(=O)[C@H](Cc1cnc[nH]1)NC(=O)[C@H](CCCNC(=N)N)NC(=O)[C@H](CC(C)C)NC(=O)[C@H](C)NC(=O)[C@@H](N)CO)C(=O)N[C@@H](CC(N)=O)C(=O)N[C@@H](CC(C)C)C(=O)N[C@H](C(=O)N[C@H](C(=O)N[C@@H](CCCNC(=N)N)C(=O)N[C@@H](CCC(N)=O)C(=O)N[C@@H](CCCNC(=N)N)C(=O)N[C@@H](Cc1ccc(O)cc1)C(N)=O)[C@@H](C)O)[C@@H](C)CC,·,–,·,–,–,·,·,·,·,·,·,
COc1ccc(C(=O)Nc2nnc(Cc3cccs3)s2)cc1OC,–,–,–,–,–,·,·,·,·,·,·,
C=C[C@@H](C1=CC(=O)C(OC)=C(OC)C1=O)c1ccccc1,·,–,·,–,–,·,·,·,·,·,·,
Cc1ccc(OCC(O)CNS(=O)(=O)c2ccccc2C(=O)O)cc1 (stereo unspecified),–,–,–,–,–,·,·,·,·,·,·,RECQ1 inh conf=–;ADP FP counter=–
O=C(O)C1Cc2ccccc2CN1C(=O)CSc1nnc2ccccn12 (stereo unspecified),·,–,–,–,–,·,·,·,·,·,·,RECQ1 inh conf=–;ADP FP counter=?
Cc1ccc(-c2cc(-c3ccco3)c(C#N)c(=O)[nH]2)cc1,28µM,25µM,32µM,?,35µM,–,–,?,?,21,–,
COc1cccc(C2c3c(C)nn(-c4ccc([N+](=O)[O-])cc4)c3N=C3C(=O)Nc4ccccc4N32)c1 (stereo unspecified),–,–,–,?,–,·,·,·,·,·,·,RECQ1 inh-2=–
N#CC(C#N)=Cc1cccn1-c1ccc(C(=O)O)cc1,2µM,–,56µM,25µM,13µM,–,–,35µM,–,3,–,
N#C/C(=C\c1ccc(O)c(O)c1)C(=O)c1ccc(O)c(O)c1,0.5µM,·,0.17µM,1.6µM,0.095µM,·,?,0.2µM,·,0.075,?,

# From PubChem BioAssay
